CYP2C19 activ = activators of human cytochrome P450 2C19; P33261; recombinant CYP2C19, luciferin-H EGE luminescence; active compounds read high; 0 = fully inhibited enzyme, 1 = untreated enzyme; activation factor at 5 µM; 96,000 tested, under 10 active;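 active means activation factor of at least 2 at 5 µM in the primary screen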;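 further: 0 = wells with 2.5 mM tranylcypromine and 1 = vehicle-only wells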
Target sequence (P33261 whole entry, looked up): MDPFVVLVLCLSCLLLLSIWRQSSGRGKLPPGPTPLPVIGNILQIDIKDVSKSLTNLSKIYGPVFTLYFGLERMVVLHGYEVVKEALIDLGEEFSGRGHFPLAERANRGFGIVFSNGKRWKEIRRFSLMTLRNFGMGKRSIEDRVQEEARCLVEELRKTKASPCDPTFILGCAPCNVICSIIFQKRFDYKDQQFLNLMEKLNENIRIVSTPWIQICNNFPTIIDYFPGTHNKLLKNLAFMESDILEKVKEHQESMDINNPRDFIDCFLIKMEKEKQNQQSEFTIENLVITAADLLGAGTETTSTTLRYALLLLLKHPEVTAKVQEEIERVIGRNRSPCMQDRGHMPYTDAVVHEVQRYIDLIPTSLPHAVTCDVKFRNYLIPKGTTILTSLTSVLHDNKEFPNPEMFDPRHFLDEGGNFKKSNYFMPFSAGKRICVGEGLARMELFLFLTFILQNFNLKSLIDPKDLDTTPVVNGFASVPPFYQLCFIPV
CYP2C19 inhib = inhibitors of human CYP2C19; P33261; CYP2C19 Supersomes, luciferin-H EGE luminescence, 30 min; inhibition, % at 5 µM; 96,000 tested, 21% active; AID 778;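 active means CYP2C19 inhibition above a set limit at 5 µM in the primary screen, cut at about 50% in these data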;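 further: plate controls were negative control wells for no effect and 2.5 mM tranylcypromine positive control for full effect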
CYP2C9 activ = activators of human CYP2C9; P11712; recombinant CYP2C9, luciferin-H conversion, luminescence; active compounds read high; factor 1 = untreated enzyme, 0 = blocked; activation factor at 5 µM; 96,000 tested, 1.4% active;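 active means activation factor of 2 or more for CYP2C9 at a 5 µM dose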;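 further: 0 = sulfaphenazole-blocked wells and 1 = vehicle-only wells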
PLAP activator = human PLAP activation; P05187; purified PLAP enzyme, luminescent substrate read-out; active compounds read high; activation fold at 20 µM; 96,000 tested, 1.2% active; AID 696; in the data active means activation fold above about 2
CYP2C9 inhib = human CYP2C9 inhibition; P11712; CYP2C9 Supersomes, luciferin-H conversion, luminescence; inhibition, % at 5 µM; 96,000 tested, 20% active; AID 777;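 active means blocking of liver enzyme CYP2C9 beyond about 50% at 5 µM, limit read from the data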
* marks the source's active call; other numbers are inactive results. Not all results are given here.

For O=c1cc(-c2c(F)c(F)c(F)c(F)c2F)oc2c(F)c(F)c(F)c(F)c12 the results were CYP2C19 activ 0.9, CYP2C19 inhib 7, CYP2C9 activ 0.9, PLAP activator 0.9 and CYP2C9 inhib 9.
Screening Cc1ccc(C2NC(c3ccc(C)cc3)C(C)C(=NO)C2C)cc1 (stereo unspecified) returned CYP2C19 activ 0.1, CYP2C19 inhib 93*, CYP2C9 activ 0.5, PLAP activator 1.1 and CYP2C9 inhib 51*.
For CCOC(=O)NC(=O)CSc1nnc(C)s1 the results were CYP2C19 activ 1, CYP2C19 inhib -1, CYP2C9 activ 0.9, PLAP activator 0.9 and CYP2C9 inhib 7.
`COc1ccc(/C(O)=C2/C(=O)C(=O)N(CCCC(=O)O)C2c2ccc(OC)c(OC)c2)cc1` (stereo unspecified) gave CYP2C19 activ 1.2, CYP2C19 inhib -18, CYP2C9 activ 1, PLAP activator 1.2 and CYP2C9 inhib 1.
For NS(=O)(=O)c1ccc(CCNc2nc(CN3CCOCC3)nc3sc4c(c23)CCC4)cc1 the results were CYP2C19 activ 1, CYP2C19 inhib -4, CYP2C9 activ 0.7, PLAP activator 1.6 and CYP2C9 inhib 34.
For CC1(C(=O)O)CCC(C(=O)Nc2ccc(S(N)(=O)=O)cc2)C1(C)C (stereo unspecified) the results were CYP2C19 activ 1.2, CYP2C19 inhib -17, CYP2C9 activ 1.2, PLAP activator 1.1 and CYP2C9 inhib -18.
For CCN(CC)C(=O)C1CCCN(c2ccc([N+](=O)[O-])cc2/C=N/NC(=O)c2cccc(Br)c2)C1 (stereo unspecified) the results were CYP2C19 activ 0.5, CYP2C19 inhib 52*, CYP2C9 activ 0.2, PLAP activator 1.3 and CYP2C9 inhib 85*.
Screening Cc1c(C(=O)NCCCN2CCOCC2)sc2ncnc(N3CCN(c4ccccc4)CC3)c12 returned CYP2C19 activ 0.5, CYP2C19 inhib 50*, CYP2C9 activ 0.1, PLAP activator 1.5 and CYP2C9 inhib 91*.
`Cc1cc(NC(=O)c2cc3ccccc3oc2=O)no1` gave CYP2C19 activ 0.9, CYP2C19 inhib 14, CYP2C9 activ 0.9, PLAP activator 1 and CYP2C9 inhib 10.
Screening CN(C)S(=O)(=O)c1ccc(N2CCN(S(=O)(=O)c3ccc(F)cc3)CC2)c(Cl)c1 returned CYP2C19 activ 0.9, CYP2C19 inhib 12, CYP2C9 activ 0.9, PLAP activator 1.4 and CYP2C9 inhib 11.
`COCCNC(=O)Cn1c(=O)n(C)c2ccccc21` gave CYP2C19 activ 1, CYP2C19 inhib -3, CYP2C9 activ 1, PLAP activator 0.9 and CYP2C9 inhib 3.
Screening CCOC(=O)c1sc(NC(=O)Cn2nnc3sc4c(c3c2=O)CCCC4)nc1C returned CYP2C19 activ 0.7, CYP2C19 inhib 26, CYP2C9 activ 0.4, PLAP activator 1.1 and CYP2C9 inhib 55*.
For COc1cccc(CC(=O)Nn2c(C)nc3ccccc3c2=O)c1 the results were CYP2C19 activ 0.6, CYP2C19 inhib 40, CYP2C9 activ 0.1, PLAP activator 0.9 and CYP2C9 inhib 87*.
Screening CN(CC(=O)N1CCc2ccccc21)S(=O)(=O)c1cccc2cccnc12 returned CYP2C19 activ 0.8, CYP2C19 inhib 18, CYP2C9 activ 1.1, PLAP activator 0.9 and CYP2C9 inhib -12.
`Cc1cccn2cc(CCNC(=O)c3ccc(Br)o3)nc12` gave CYP2C19 activ 0.8, CYP2C19 inhib 22, CYP2C9 activ 0.9, PLAP activator 1.2 and CYP2C9 inhib 7.
Screening O=C(c1ccco1)n1nc(-c2ccco2)nc1SCc1ccccc1 returned CYP2C19 activ 0.7, CYP2C19 inhib 35, CYP2C9 activ 0.8, PLAP activator 0.8 and CYP2C9 inhib 18.
Screening COC(=O)COc1nc(C)c2c(c1C#N)CC(C)(C)OC2 returned CYP2C19 activ 0.8, CYP2C19 inhib 19, CYP2C9 activ 0.9, PLAP activator 0.9 and CYP2C9 inhib 5.
c1ccc(-c2ccc(Oc3cc(N4CCOCC4)nc(-c4ccccc4)n3)cc2)cc1 was read as CYP2C19 activ 1, CYP2C19 inhib -1, CYP2C9 activ 0.8, PLAP activator 0.8 and CYP2C9 inhib 16.
Screening c1ccc(Cn2c(CNc3nc4ccccc4n3CCN3CCOCC3)nc3ccccc32)cc1 returned CYP2C19 activ 0.1, CYP2C19 inhib 90*, CYP2C9 activ 0.1, PLAP activator 2.8* and CYP2C9 inhib 91*.
`Cc1noc(C)c1CSc1nnc(-c2ccccc2F)n1CCc1ccccc1` gave CYP2C19 activ 0.6, CYP2C19 inhib 39, CYP2C9 activ 0.8, PLAP activator 1.2 and CYP2C9 inhib 23.
CCOC(=O)c1cccc(NC(=O)c2cccnc2)c1 was read as CYP2C19 activ 0.9, CYP2C19 inhib 14, CYP2C9 activ 0.9, PLAP activator 0.9 and CYP2C9 inhib 12.
For COc1cc(S(=O)(=O)NC2CCCC2)ccc1F the results were CYP2C19 activ 0.1, CYP2C19 inhib 90*, CYP2C9 activ 1.7, PLAP activator 0.8 and CYP2C9 inhib -71.
Screening C(=N\n1cnnc1)/c1ccc2c(c1)OCCO2 returned CYP2C19 activ 0.5, CYP2C19 inhib 48, CYP2C9 activ 1.1, PLAP activator 0.9 and CYP2C9 inhib -12.
For CCC(=O)Nc1ccc(C(=O)OCc2ccccc2Cl)cc1 the results were CYP2C19 activ 0.4, CYP2C19 inhib 57*, CYP2C9 activ 1.6, PLAP activator 1 and CYP2C9 inhib -63.
Screening O=C(Cc1cn2ccsc2n1)Nc1ccccc1Oc1ccccc1 returned CYP2C19 activ 0.2, CYP2C19 inhib 80*, CYP2C9 activ 0.3, PLAP activator 1.3 and CYP2C9 inhib 70*.
`CC1CCCN(CCCNC(=O)CCn2nc(-c3ccccc3)ccc2=O)C1` (stereo unspecified) gave CYP2C19 activ 1, CYP2C19 inhib -4, CYP2C9 activ 0.1, PLAP activator 1.5 and CYP2C9 inhib 87*.
For CC1(C)CC(=O)C2=C(C1)NC(SCC(N)=O)=C(C#N)C21CCCCC1 the results were CYP2C19 activ 1, CYP2C19 inhib -1, CYP2C9 activ 0.9, PLAP activator 1.1 and CYP2C9 inhib 7.
O=C1CN(C(=O)COC(=O)c2ccccc2NCc2ccco2)c2ccccc2N1 was read as CYP2C19 activ 0.4, CYP2C19 inhib 56*, CYP2C9 activ 0.6, PLAP activator 0.9 and CYP2C9 inhib 40.
`CC(C)(Cl)C1Cc2cc3ccc(=O)oc3cc2O1` (stereo unspecified) gave CYP2C19 activ 1, CYP2C19 inhib -2, CYP2C9 activ 1, PLAP activator 0.9 and CYP2C9 inhib -1.
For COc1ccc(-n2c(=S)[nH]c3cc(C(=O)NCCCN4CCCC4=O)ccc3c2=O)c(OC)c1 the results were CYP2C19 activ 1.1, CYP2C19 inhib -7, CYP2C9 activ 1, PLAP activator 1.5 and CYP2C9 inhib 0.
Screening O=C(CN1C(=O)C2CC=CCC2C1=O)NCc1ccc2c(c1)OCO2 (stereo unspecified) returned CYP2C19 activ 1.1, CYP2C19 inhib -8, CYP2C9 activ 1.1, PLAP activator 1.1 and CYP2C9 inhib -8.
For Cn1cccc1C(=O)N1CCN(c2cccc(C(F)(F)F)c2)CC1 the results were CYP2C19 activ 0.2, CYP2C19 inhib 76*, CYP2C9 activ 0.8, PLAP activator 1.7 and CYP2C9 inhib 22.

Screens deposited in PubChem BioAssay by Sanford-Burnham Center for Chemical Genomics.
